Results published in the supplement of paper PMC10849652.
Of roughly 8,800 targets only a part is listed; those with a hit were picked by preference. About 0.5% of all pairs of compound and target were hits.

Tests used:
Experiment in all cases: log2 fold change, soluble protein after heating vs DMSO (PISA); higher = thermal stabilisation; K562 lysate, 10 uM; active = over 0.2 and 3.5 SD of the protein, either way, in both replicates (recomputed)
[1] = compound: CCCS(=O)(=O)Nc1ccc(F)c(C(=O)c2c[nH]c3ncc(-c4ccc(Cl)cc4)cc23)c1F [vemurafenib]
Method in brief: (§1)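 To prepare the extract, K562 pellets were dounce-homogenised in PBS pH 7.4 with 1 mM MgCl2, giving crude material at 1 mg/mL protein. This was treated with 10 μM compound for 30 min, then heated in aliquots for 3 min over 48°C-58°C before pooling and addition of NP-40 to 0.5% at 4°C. Centrifugation at 21,000xg for 90 min left soluble protein in the supernatant, which TMTpro 16plex LC-MS/MS quantified with equalised channel sums. Results are log-two fold changes in thermal stability compared with solvent controls, from duplicates.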

[2] = compound: CCCS(=O)(=O)Nc1ccc(F)c(C(=O)c2c[nH]c3ncc(Cl)cc23)c1F
Method in brief: as §1

[3] = compound: CCN(CCCOc1ccc2c(Nc3cc(CC(=O)Nc4cccc(F)c4)[nH]n3)ncnc2c1)CCOP(=O)(O)O [barasertib]
Method in brief: as §1

[4] = compound: CC[C@@H]1C(=O)N(C)c2cnc(Nc3ccc(C(=O)NC4CCN(C)CC4)cc3OC)nc2N1C1CCCC1
Method in brief: as §1

[5] = compound: CC[C@@H]1C(=O)N(C)c2cnc(Nc3ccc(C(=O)N[C@H]4CC[C@H](N5CCN(CC6CC6)CC5)CC4)cc3OC)nc2N1C(C)C [volasertib]
Method in brief: as §1

[6] = compound: CCn1c(C(=O)N(C2CC2)C2CC2)cc2c3c(ncn3C)c(Nc3cc(C)n(C)n3)nc21
Method in brief: as §1

[7] = compound: CCn1cc(-c2ccnc3[nH]c(-c4cccc(CN(C)C)c4)cc23)c(-c2ccc(NC(=O)N(C)C)cc2)n1
Method in brief: as §1

[8] = compound: CN1CCC(CNc2ccc3ncc(-c4cccc(OC(F)(F)F)c4)n3n2)CC1
Method in brief: as §1

[9] = compound: CN1CCN(CCOc2cc(OC3CCOCC3)c3c(Nc4c(Cl)ccc5c4OCO5)ncnc3c2)CC1 [saracatinib]
Method in brief: as §1

[10] = compound: CN1CCN(c2nc(C3=C(c4c[nH]c5ccccc45)C(=O)NC3=O)c3ccccc3n2)CC1 [sotrastaurin]
Method in brief: as §1

[11] = compound: CN1CC[C@H](c2c(O)cc(O)c3c(=O)cc(-c4ccccc4Cl)oc23)[C@H](O)C1 [alvocidib]
Method in brief: as §1

[12] = compound: CN1CCc2c(c3ccccc3n2Cc2ccc(C(=O)NO)cc2)C1 [Tubastatin A]
Method in brief: as §1

[13] = compound: CNC(=O)C1=CC=CC=C1NC2=NC(=NC=C2Cl)NC3=C(C=C(C=C3)N4CCOCC4)OC
Method in brief: as §1

[14] = compound: CNC(=O)c1ccc(Nc2ncc(C(F)(F)F)c(NCc3nccnc3N(C)S(C)(=O)=O)n2)cc1 [defactinib]
Method in brief: as §1

[15] = compound: CNc1nc(-c2ccc3c(N)n[nH]c3c2)cc(N2C[C@@H](C(=O)NC3CCCCC3)CC[C@H]2C)n1
Method in brief: as §1

[16] = compound: COC(=O)N[C@@H](C)CNc1nccc(-c2cn(C(C)C)nc2-c2cc(Cl)cc(NS(C)(=O)=O)c2F)n1 [encorafenib]
Method in brief: as §1

[17] = compound: COC(=O)[C@H](CCSC)NC(=O)C1=C(C=C(C=C1)NC[C@H](CS)N)C2=CC=CC=C2
Method in brief: as §1

[18] = compound: COc1cc(Nc2ncc3c(n2)-c2ccc(Cl)cc2C(c2c(F)cccc2OC)=NC3)ccc1C(=O)O [alisertib]
Method in brief: as §1

[19] = compound: COc1cc2nc(-c3cc(F)ccc3O)nc(N[C@@H]3CNC[C@H]3C(C)(C)O)c2cc1OC
Method in brief: as §1

[20] = compound: COc1cc2ncnc(Nc3ccc(F)c(Cl)c3)c2cc1OCCCN1CCOCC1 [gefitinib]
Method in brief: as §1

Measured: log2 fold change

RFC3 (UniProt P40938)
Chain of UniProt P40938 (P40938 whole entry, looked up): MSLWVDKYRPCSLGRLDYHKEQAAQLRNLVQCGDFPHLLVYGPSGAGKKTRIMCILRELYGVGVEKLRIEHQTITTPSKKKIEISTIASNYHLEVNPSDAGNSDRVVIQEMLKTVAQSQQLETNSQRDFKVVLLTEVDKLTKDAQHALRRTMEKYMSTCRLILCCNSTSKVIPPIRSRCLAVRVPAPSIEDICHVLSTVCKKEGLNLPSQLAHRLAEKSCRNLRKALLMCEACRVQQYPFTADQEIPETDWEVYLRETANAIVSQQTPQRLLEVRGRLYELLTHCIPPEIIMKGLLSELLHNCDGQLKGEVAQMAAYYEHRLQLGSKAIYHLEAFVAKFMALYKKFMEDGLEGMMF
inactive: [1] 0.021 | [2] 0.025 | [3] 0.046 | [4] -0.033 | [5] -0.065 | [6] 0.013 | [7] 0.133 | [8] 0.001 | [9] 0.001 | [10] 0.039 | [11] -0.008 | [12] -0.142 | [13] 0.024 | [14] 0.036 | [15] -0.014 | [16] 0.002 | [17] -0.005 | [18] 0.007 | [19] 0.029 | [20] -0.075

RAB3IL1 (UniProt Q8TBN0)
Chain of UniProt Q8TBN0 (Q8TBN0 whole entry, looked up): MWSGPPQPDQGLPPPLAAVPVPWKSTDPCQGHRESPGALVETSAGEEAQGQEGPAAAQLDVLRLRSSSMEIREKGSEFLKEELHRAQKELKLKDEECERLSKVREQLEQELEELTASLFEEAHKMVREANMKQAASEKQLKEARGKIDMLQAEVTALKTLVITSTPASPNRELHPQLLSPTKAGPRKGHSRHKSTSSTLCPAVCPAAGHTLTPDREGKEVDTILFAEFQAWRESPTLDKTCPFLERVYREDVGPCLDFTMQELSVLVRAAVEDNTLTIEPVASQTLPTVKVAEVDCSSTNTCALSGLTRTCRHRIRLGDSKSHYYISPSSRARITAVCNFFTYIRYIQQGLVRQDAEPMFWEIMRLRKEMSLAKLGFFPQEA
inactive: [1] -0.018 | [2] 0.017 | [3] 0.054 | [4] 0.022 | [5] -0.008 | [6] 0.054 | [7] 0.025 | [8] -0.016 | [9] 0.033 | [10] -0.024 | [11] 0.027 | [12] -0.021 | [13] 0.022 | [14] 0.007 | [15] 0.009 | [16] -0.006 | [17] -0.031 | [18] -0.013 | [19] 0.039 | [20] 0.014

RCAN1 (UniProt P53805)
Chain of UniProt P53805 (P53805 whole entry, looked up): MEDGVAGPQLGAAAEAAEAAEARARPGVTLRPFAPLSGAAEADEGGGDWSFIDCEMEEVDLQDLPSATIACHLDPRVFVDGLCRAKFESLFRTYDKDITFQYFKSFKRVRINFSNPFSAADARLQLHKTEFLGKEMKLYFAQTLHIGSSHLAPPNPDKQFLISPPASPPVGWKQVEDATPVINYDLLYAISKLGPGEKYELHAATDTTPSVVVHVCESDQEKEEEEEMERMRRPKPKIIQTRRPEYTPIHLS
inactive: [1] 0.028 | [2] 0.061 | [3] 0.034 | [4] -0.022 | [5] -0.026 | [6] -0.06 | [7] -0.024 | [8] 0.041 | [9] 0.025 | [10] -0.056 | [11] -0.003 | [12] -0.118 | [13] 0.052 | [14] 0.006 | [15] 0.079 | [16] 0.065 | [17] 0.035 | [18] -0.02 | [19] 0.019 | [20] -0.038

RBM42 (UniProt Q9BTD8)
Chain of UniProt Q9BTD8 (Q9BTD8 whole entry, looked up): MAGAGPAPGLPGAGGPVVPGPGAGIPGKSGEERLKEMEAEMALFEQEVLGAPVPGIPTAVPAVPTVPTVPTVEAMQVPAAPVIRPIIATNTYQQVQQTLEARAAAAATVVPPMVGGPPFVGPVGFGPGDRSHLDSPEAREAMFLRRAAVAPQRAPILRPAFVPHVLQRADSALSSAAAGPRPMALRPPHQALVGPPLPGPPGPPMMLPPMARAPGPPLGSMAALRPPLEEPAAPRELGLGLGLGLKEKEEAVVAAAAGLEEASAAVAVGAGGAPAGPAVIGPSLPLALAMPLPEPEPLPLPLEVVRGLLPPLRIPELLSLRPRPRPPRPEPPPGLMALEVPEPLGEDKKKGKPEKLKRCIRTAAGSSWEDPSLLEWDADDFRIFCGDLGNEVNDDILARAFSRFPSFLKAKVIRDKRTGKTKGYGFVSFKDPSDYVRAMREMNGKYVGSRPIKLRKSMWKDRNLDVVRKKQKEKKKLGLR
active: [17] -0.28
inactive: [1] -0.029 | [2] 0.027 | [3] -0.037 | [4] 0.076 | [5] -0.014 | [6] -0.006 | [7] 0.004 | [8] -0.002 | [9] 0.039 | [10] -0.009 | [11] -0.036 | [12] -0.022 | [13] 0.08 | [14] 0.058 | [15] 0.077 | [16] 0.098 | [18] 0.043 | [19] -0.062 | [20] -0.066

RAD54L2 (UniProt Q9Y4B4)
Chain of UniProt Q9Y4B4 (Q9Y4B4 whole entry, looked up): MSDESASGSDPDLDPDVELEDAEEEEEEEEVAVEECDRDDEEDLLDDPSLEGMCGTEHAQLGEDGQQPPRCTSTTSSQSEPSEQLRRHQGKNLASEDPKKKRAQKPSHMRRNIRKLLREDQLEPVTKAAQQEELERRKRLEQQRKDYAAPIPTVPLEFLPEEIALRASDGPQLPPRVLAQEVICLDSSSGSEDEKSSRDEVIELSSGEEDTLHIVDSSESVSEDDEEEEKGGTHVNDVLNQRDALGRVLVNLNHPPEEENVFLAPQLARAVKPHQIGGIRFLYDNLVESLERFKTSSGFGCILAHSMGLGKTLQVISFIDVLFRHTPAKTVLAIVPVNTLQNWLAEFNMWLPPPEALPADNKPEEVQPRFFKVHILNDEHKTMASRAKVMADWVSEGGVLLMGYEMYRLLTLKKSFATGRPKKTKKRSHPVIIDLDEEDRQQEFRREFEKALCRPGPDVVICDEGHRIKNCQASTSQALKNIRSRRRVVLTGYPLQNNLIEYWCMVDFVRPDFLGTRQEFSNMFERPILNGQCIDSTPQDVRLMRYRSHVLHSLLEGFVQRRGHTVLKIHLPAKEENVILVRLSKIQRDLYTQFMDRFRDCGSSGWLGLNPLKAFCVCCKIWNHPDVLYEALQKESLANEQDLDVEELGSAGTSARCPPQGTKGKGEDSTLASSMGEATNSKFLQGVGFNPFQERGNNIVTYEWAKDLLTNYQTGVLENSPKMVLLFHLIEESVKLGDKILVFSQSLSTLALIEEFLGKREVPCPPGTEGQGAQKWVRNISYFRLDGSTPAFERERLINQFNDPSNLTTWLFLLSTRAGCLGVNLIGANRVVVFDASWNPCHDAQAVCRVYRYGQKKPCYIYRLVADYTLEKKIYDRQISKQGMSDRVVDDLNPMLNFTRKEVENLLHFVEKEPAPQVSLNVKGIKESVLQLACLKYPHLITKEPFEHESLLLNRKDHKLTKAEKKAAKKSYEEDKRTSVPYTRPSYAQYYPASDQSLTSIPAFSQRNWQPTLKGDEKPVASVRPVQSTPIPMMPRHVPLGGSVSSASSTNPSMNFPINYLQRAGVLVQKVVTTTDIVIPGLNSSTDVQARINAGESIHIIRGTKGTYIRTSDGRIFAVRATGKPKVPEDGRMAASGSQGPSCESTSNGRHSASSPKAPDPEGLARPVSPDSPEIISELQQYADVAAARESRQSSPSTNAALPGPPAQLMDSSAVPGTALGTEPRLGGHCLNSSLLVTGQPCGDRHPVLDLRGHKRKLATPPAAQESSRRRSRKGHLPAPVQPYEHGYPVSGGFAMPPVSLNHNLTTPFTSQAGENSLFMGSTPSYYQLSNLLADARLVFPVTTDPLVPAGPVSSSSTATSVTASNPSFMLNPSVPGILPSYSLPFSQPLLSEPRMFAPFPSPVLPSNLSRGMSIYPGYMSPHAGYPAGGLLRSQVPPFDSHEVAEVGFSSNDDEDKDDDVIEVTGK
inactive: [1] 0.159 | [2] 0.081 | [3] -0.032 | [4] -0.201 | [5] -0.072 | [7] -0.149 | [8] 0 | [9] 0.078 | [10] -0.061 | [11] 0.007 | [13] -0.065 | [14] -0.013 | [15] 0.093 | [16] 0.102 | [17] 0.153 | [18] 0.141 | [19] -0.088 | [20] 0.045

RPS6KA3 (UniProt P51812)
Chain of UniProt P51812 (P51812 whole entry, looked up): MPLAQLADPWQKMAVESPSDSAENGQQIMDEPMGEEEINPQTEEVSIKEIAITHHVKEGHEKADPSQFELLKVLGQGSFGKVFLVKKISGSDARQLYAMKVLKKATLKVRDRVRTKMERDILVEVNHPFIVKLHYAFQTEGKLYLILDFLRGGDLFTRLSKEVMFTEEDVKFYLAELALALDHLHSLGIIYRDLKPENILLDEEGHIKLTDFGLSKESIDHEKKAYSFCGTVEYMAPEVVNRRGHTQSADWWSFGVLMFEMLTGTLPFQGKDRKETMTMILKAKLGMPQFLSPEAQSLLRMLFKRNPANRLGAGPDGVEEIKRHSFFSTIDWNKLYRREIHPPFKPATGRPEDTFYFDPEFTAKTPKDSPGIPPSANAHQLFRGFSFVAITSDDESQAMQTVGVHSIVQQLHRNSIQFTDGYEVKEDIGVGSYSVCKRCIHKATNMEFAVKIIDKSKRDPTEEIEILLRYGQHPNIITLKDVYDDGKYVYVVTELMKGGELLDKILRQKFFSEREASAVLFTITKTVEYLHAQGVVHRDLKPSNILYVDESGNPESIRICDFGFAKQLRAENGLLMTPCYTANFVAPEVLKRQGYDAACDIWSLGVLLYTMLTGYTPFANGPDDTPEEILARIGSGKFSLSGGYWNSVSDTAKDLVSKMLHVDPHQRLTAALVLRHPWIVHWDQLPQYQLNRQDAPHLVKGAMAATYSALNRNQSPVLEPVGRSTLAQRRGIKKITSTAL
active: [14] 0.433
inactive: [1] 0.031 | [2] 0.005 | [3] -0.003 | [5] -0.026 | [6] 0.133 | [7] -0.014 | [8] 0.093 | [9] 0.078 | [10] 0.037 | [11] 0.306 | [12] -0.151 | [15] -0.017 | [16] -0.107 | [17] 0.056 | [19] 0.049 | [20] -0.025

RHBDD1 (UniProt Q8TEB9)
Chain of UniProt Q8TEB9 (Q8TEB9 whole entry, looked up): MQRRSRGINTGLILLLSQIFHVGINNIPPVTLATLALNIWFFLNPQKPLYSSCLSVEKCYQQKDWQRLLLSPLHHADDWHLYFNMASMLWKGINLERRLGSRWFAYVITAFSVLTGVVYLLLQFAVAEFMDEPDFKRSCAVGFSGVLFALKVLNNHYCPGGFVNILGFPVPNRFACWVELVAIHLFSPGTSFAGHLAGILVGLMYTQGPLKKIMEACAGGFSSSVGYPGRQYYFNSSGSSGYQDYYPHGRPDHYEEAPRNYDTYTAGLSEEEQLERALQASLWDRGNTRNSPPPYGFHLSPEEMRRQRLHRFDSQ
inactive: [1] 0.105 | [2] -0.08 | [3] -0.05 | [4] -0.16 | [5] -0.074 | [7] 0.016 | [8] -0.029 | [11] -0.018 | [14] 0.024 | [16] 0.063 | [17] 0.054 | [19] 0.02

RPL27 (UniProt P61353)
inactive: [1] -0.022 | [2] -0.002 | [3] 0.011 | [4] -0.001 | [5] -0.008 | [6] -0.001 | [8] -0.079 | [9] 0.019 | [10] -0.015 | [11] 0.049 | [12] 0.009 | [13] -0.015 | [14] 0.006 | [15] 0.056 | [16] -0.015 | [17] 0.012 | [18] 0.006 | [19] 0.006 | [20] -0.023
active: [7] 0.572

RAP1B (UniProt P61224)
Chain of UniProt P61224 (P61224 whole entry, looked up): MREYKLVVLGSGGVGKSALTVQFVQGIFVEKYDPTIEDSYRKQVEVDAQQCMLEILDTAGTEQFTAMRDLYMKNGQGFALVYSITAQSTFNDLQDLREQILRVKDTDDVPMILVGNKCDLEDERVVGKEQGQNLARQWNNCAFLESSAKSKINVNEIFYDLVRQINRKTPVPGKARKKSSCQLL
inactive: [1] 0.006 | [2] 0.008 | [3] 0.054 | [4] 0.061 | [5] 0.018 | [6] -0.037 | [8] -0.035 | [9] 0.002 | [10] 0.005 | [11] 0.039 | [12] 0.05 | [13] 0.005 | [14] 0.02 | [15] 0.025 | [16] 0.011 | [17] -0.034 | [18] 0.015 | [19] 0.057 | [20] -0.054
active: [7] 0.372
